Measurements reported in PubChem BioAssay (EPA / NIEHS).
Results filed as inconclusive are left out. Calls of active or inactive are those of the source. Rule for the calls, unless noted: active = hit-call score of the fitted dose curve at least 0.9, where 1 is the maximum; inconclusive = response in the unintended direction; inactive = score below 0.9.

Tests used:
[1] = read-out: ABC Transporter (ABCB11), ABCB11 (gene 8647); assay: CLD_ABCB11_6hr: CellzDirect (CLD) Gene Expression Assay for ABC Transporter (ABCB11) at 6 hours (AID 2283675);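 note: hits raise ABCB11 mRNA level so AC50 marks induction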
In short: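 Human primary hepatocytes (two donor preparations) given fresh chemical daily at multiple concentrations, vehicle 0.2% DMSO. ABCB11 mRNA induction measured 6 h after dosing by qNPA chemiluminescence versus DMSO; cytotoxicity annotated from morphology.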

[2] = read-out: Cytochrome P450 2C19 (Homo sapiens) (UniProt P33261); assay: CLD_CYP2C19_6hr: CellzDirect (CLD) Gene Expression Assay for xenobiotic metabolism (CYP2C19) at 6 hours (AID 2283678)
In short: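 Primary human hepatocytes from two donor preparations were dosed daily, with 0.2% DMSO as vehicle, and harvested 6 h after dosing. CYP2C19 mRNA induction was measured by qNPA chemiluminescence and fitted as gain of signal against DMSO.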

[3] = CCTE_Padilla_ZF_144hpf_TERATOSCORE: (Legacy) CCTE's 144 Hour Post-fertilization zebrafish Assay Teratoscore, Padilla Lab (AID 2283679; active = hit-call score of the fitted dose curve at least 0.9, where 1 is the maximum; inactive = score below 0.9;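 for AC50: zebrafish embryos with chorions exposed by immersion from 6-8 hpf to 5 dpf with daily renewal; teratogenicity score from eye scoring of death hatching and malformations at 144 hpf; higher score means more developmental defects relative to DMSO baseline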)
In short: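 Larvae scored by eye at 144 hpf for death, hatching and malformations after a day in clean Hanks'. Before that, daily-renewed exposure at 80 uM (0.4% DMSO, 26C) from roughly 6-8 hpf through 5 dpf, 4 embryos per chemical.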

[4] = read-out: Cytochrome P450 3A4 (Homo sapiens) (UniProt P08684); assay: CLD_CYP3A4_6hr: CellzDirect (CLD) Gene Expression Assay for xenobiotic metabolism (CYP3A4) at 6 hours (AID 2283680)
In short: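 Primary human hepatocytes (two donor preparations) dosed; CYP3A4 mRNA harvested at 6 h and quantified by qNPA chemiluminescence. Gain of signal fitted against 0.2% DMSO vehicle; cytotoxicity flagged by phase-contrast morphology.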

[5] = read-out: Glyceraldehyde-3-phosphate dehydrogenase (Homo sapiens) (UniProt P04406); assay: CLD_GAPDH_6hr: CellzDirect (CLD) Gene Expression Assay for Baseline Control (Glyceraldehyde 3-phosphate dehydrogenase) at 6 hours (AID 2283681);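 note: active means increased signal relative to DMSO vehicle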
In short: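 Primary human hepatocytes from two donor preparations, dosed at multiple concentrations with 0.2% DMSO vehicle; GAPDH mRNA measured 6 h after dosing by chemiluminescent quantitative nuclease protection assay (qNPA) on denatured lysates. Serves as background control; cytotoxicity annotated by morphology.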

[6] = read-out: HMG-CoA synthase (HMGCS2), HMGCS2 (gene 3158); assay: CLD_HMGCS2_6hr: CellzDirect (CLD) Gene Expression Assay for HMG-CoA synthase (HMGCS2) at 6 hours (AID 2283682);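 note: actives raise HMGCS2 transcript above the 0.2% DMSO vehicle baseline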
In short: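 Primary human hepatocytes dosed daily with fresh chemical, 0.2% DMSO vehicle; HMGCS2 mRNA measured at 6 h by qNPA chemiluminescence. Gain of signal fitted against DMSO; cytotoxicity flagged from phase-contrast morphology.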

[7] = read-out: xenobiotic metabolism (CYP1A2), CYP1A2 (gene 1544); assay: CLD_CYP1A2_24hr: CellzDirect (CLD) Gene Expression Assay for xenobiotic metabolism (CYP1A2) at 24 hours (AID 2283683)
In short: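 Primary human hepatocytes from two donor preparations dosed daily with multiple concentrations of chemical, 0.2% DMSO vehicle. CYP1A2 mRNA at 24 h quantified by qNPA chemiluminescence; gain of signal analyzed relative to DMSO. Cytotoxicity flagged by phase-contrast morphology.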

[8] = read-out: Cytochrome P450 2B6 (Homo sapiens) (UniProt P20813); assay: CLD_CYP2B6_24hr: CellzDirect (CLD) Gene Expression Assay for xenobiotic metabolism (CYP2B6) at 24 hours (AID 2283686)
In short: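 Primary human hepatocytes dosed daily for two days with fresh solutions, harvested at 24 hours; mRNA induction quantified by qNPA chemiluminescence, gain of signal vs 0.2% DMSO vehicle. Cytotoxicity annotated from phase-contrast morphology.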

[9] = read-out: Glyceraldehyde-3-phosphate dehydrogenase (Homo sapiens) (UniProt P04406); assay: CLD_GAPDH_24hr: CellzDirect (CLD) Gene Expression Assay for Baseline Control (Glyceraldehyde 3-phosphate dehydrogenase) at 24 hours (AID 2283692)
In short: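 Primary human hepatocytes (two donor preparations) dosed daily for two days, 0.2% DMSO vehicle; GAPDH mRNA measured at 24 h by qNPA chemiluminescence as a background control, gain-of-signal fitted against DMSO.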

[10] = read-out: glucuronosyltransferase (UGT1A1), UGT1A1 (gene 54658); assay: CLD_UGT1A1_24hr: CellzDirect (CLD) Gene Expression Assay for glucuronosyltransferase (UGT1A1) at 24 hours (AID 2283696)
In short: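 Primary human hepatocytes from two donor preparations were dosed (0.2% DMSO vehicle) and harvested at 24 h; UGT1A1 mRNA induction was quantified by chemiluminescent qNPA, fitted as gain relative to DMSO.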

[11] = read-out: Cytochrome P450 2B6 (Homo sapiens) (UniProt P20813); assay: CLD_CYP2B6_6hr: CellzDirect (CLD) Gene Expression Assay for xenobiotic metabolism (CYP2B6) at 6 hours (AID 2283677);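 note: actives raise CYP2B6 transcript above DMSO baseline so AC50 marks an inducer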
In short: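 Primary human hepatocytes dosed with chemicals at multiple concentrations, vehicle 0.2% DMSO; CYP2B6 mRNA induction measured 6 h after dosing by quantitative nuclease protection assay with chemiluminescence, gain of signal fitted relative to DMSO.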

[12] = read-out: ABC Transporter (ABCB1), ABCB1 (gene 5243); assay: CLD_ABCB1_24hr: CellzDirect (CLD) Gene Expression Assay for ABC Transporter (ABCB1) at 24 hours (AID 2283684)
In short: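 Primary human hepatocytes, two donor preparations, dosed daily with fresh solutions; vehicle 0.2% DMSO; harvested at 24 h. ABCB1 mRNA measured by quantitative nuclease protection assay (chemiluminescence); morphology-based cytotoxicity annotated.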

[13] = read-out: sulfotransferase (SULT2A), SULT2A1 (gene 6822); assay: CLD_SULT2A_24hr: CellzDirect (CLD) Gene Expression Assay for sulfotransferase (SULT2A) at 24 hours (AID 2283694)
In short: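 Primary human hepatocytes from two donor preparations were dosed daily with fresh solutions, vehicle 0.2% DMSO. At 24 h, lysates went to quantitative nuclease protection (qNPA) with S1 digestion and chemiluminescent readout. Cytotoxicity was annotated from phase-contrast morphology.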

[14] = read-out: Broad substrate specificity ATP-binding cassette transporter ABCG2 (Homo sapiens) (UniProt Q9UNQ0); assay: CLD_ABCG2_24hr: CellzDirect (CLD) Gene Expression Assay for ABC Transporter (ABCG2) at 24 hours (AID 2283685)
In short: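 Primary human hepatocytes were dosed daily with ToxCast chemicals at multiple concentrations (vehicle 0.2% DMSO). ABCG2 mRNA was measured at 24 h by qNPA chemiluminescence; induction was scored as gain of signal versus DMSO.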

[15] = read-out: Cytochrome P450 2C9 (Homo sapiens) (UniProt P11712); assay: CLD_CYP2C9_24hr: CellzDirect (CLD) Gene Expression Assay for xenobiotic metabolism (CYP2C9) at 24 hours (AID 2283688)
In short: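 Primary human hepatocytes from two donor preparations, dosed daily for two days at multiple concentrations; vehicle 0.2% DMSO. CYP2C9 mRNA induction at 24 h measured by qNPA chemiluminescence relative to DMSO; cytotoxicity annotated from morphology.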

[16] = read-out: ABC Transporter (ABCB1), ABCB1 (gene 5243); assay: CLD_ABCB1_48hr: CellzDirect (CLD) Gene Expression Assay for ABC Transporter (ABCB1) at 48 hours (AID 2283695)
In short: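 Primary human hepatocytes from two donor preparations dosed daily on two consecutive days with 0.2% DMSO vehicle. Harvest at 48 h. ABCB1 mRNA quantified by qNPA with chemiluminescence and fitted for gain of signal versus DMSO.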

[17] = read-out: Cytochrome P450 3A4 (Homo sapiens) (UniProt P08684); assay: CLD_CYP3A4_24hr: CellzDirect (CLD) Gene Expression Assay for xenobiotic metabolism (CYP3A4) at 24 hours (AID 2283689)
In short: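 Primary human hepatocytes from two donors dosed daily with fresh compound for two days, 0.2% DMSO vehicle. CYP3A4 mRNA at 24 hr by qNPA chemiluminescence; gain-of-signal fit versus DMSO, cytotoxicity flagged by morphology.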

[18] = read-out: Cytochrome P450 2C19 (Homo sapiens) (UniProt P33261); assay: CLD_CYP2C19_24hr: CellzDirect (CLD) Gene Expression Assay for xenobiotic metabolism (CYP2C19) at 24 hours (AID 2283687);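 note: activity means mRNA induction above DMSO vehicle baseline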
In short: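 Primary human hepatocytes (two donor preparations) dosed daily with fresh test chemical in 0.2% DMSO vehicle; CYP2C19 mRNA induction measured at 24 h by quantitative nuclease protection assay with chemiluminescence, fitted for gain of signal versus DMSO.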

[19] = CLD_ACTIN_6hr: CellzDirect (CLD) Gene Expression Assay for Baseline Control (Actin) at 6 hours (AID 2283676);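 note: active means increased actin mRNA relative to DMSO vehicle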
In short: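 Primary human hepatocytes dosed with fresh chemical solutions (vehicle 0.2% DMSO), harvested at 6 h. Actin mRNA quantified by quantitative nuclease protection assay with chemiluminescent read-out, as background control relative to DMSO.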

Measured: AC50

Chain of Broad substrate specificity ATP-binding cassette transporter ABCG2 (Homo sapiens) (Q9UNQ0 whole entry, looked up): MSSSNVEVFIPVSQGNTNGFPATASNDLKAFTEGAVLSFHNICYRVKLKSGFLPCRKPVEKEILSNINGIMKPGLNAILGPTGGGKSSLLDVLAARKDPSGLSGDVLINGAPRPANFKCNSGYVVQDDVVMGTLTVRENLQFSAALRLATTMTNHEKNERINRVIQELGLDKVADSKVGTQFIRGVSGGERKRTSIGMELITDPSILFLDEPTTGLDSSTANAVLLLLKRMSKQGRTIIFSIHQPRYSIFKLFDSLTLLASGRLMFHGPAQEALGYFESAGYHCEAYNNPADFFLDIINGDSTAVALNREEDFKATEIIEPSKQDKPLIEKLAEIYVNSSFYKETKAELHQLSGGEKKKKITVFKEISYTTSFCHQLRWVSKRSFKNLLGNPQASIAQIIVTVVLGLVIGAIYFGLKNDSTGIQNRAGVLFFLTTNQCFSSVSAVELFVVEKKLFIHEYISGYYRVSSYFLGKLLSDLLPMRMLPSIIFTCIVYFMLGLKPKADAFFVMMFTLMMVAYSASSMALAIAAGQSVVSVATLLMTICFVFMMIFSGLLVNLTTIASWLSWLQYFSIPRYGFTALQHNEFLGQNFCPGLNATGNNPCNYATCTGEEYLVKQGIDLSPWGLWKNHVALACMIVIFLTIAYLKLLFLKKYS
Chain of Glyceraldehyde-3-phosphate dehydrogenase (Homo sapiens) (P04406 whole entry, looked up): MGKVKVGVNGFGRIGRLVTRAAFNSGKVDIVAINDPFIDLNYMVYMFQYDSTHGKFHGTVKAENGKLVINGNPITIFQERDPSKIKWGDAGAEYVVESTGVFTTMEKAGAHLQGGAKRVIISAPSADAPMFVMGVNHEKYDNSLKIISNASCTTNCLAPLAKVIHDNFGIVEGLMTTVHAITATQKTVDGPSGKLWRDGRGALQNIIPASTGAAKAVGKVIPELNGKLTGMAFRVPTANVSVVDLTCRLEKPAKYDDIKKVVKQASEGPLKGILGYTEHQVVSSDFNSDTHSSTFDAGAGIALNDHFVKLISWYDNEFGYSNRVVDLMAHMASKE
Chain of Cytochrome P450 3A4 (Homo sapiens) (P08684 whole entry, looked up): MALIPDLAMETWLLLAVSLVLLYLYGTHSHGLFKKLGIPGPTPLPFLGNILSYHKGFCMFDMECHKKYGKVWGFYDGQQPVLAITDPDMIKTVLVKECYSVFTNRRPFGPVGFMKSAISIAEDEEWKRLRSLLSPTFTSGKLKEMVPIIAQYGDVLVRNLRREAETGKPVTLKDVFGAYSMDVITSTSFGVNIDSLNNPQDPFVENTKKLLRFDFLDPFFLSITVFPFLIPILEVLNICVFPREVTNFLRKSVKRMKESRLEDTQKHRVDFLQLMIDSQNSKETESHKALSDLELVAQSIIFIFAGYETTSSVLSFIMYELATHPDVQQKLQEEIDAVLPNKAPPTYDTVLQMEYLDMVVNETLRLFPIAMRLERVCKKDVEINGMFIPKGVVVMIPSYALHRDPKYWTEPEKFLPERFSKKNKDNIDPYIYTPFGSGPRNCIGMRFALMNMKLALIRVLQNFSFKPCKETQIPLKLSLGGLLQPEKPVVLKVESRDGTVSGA
Chain of Cytochrome P450 2C19 (Homo sapiens) (P33261 whole entry, looked up): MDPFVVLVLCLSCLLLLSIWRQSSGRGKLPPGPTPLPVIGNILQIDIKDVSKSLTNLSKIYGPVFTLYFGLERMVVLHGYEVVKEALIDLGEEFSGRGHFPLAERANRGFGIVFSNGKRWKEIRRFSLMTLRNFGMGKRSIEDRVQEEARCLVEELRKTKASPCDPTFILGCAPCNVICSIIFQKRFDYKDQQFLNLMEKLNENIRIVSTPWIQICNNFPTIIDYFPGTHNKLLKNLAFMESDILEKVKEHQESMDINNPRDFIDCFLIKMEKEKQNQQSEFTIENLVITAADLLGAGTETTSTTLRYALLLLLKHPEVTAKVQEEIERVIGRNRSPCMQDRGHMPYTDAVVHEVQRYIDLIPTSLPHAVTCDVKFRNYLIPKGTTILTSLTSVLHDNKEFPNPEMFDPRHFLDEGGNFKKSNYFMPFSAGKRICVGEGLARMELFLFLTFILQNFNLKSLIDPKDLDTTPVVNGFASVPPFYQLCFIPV

CCc1cnc(C2=NC(C)(C(C)C)C(=O)N2)c(C(=O)O)c1 (stereo unspecified)
inactive: [1] | [2] | [3] | [4] | [5] | [6] | [7] | [8] | [9] | [10]

O=[N+]([O-])c1cc(C(F)(F)F)c(Cl)c([N+](=O)[O-])c1Nc1ncc(C(F)(F)F)cc1Cl
inactive: [1] | [2] | [4] | [5] | [6]
active: [3] 0.994 µM | [7] 0.508 µM

CCNc1nc(Cl)nc(NC(C)(C)C#N)n1
active: [11] 3.62 µM | [8] 3.69 µM
inactive: [1] | [2] | [3] | [4] | [6] | [7] | [12] | [13] | [10]

CCCCSP(=O)(SCCCC)SCCCC
active: [11] 1.9 µM | [3] 0.205 µM | [7] 2.48 µM | [10] 1.9 µM
inactive: [1] | [4] | [5] | [14] | [15] | [13] | [16]

CCOP(=O)(NC(C)C)Oc1ccc(SC)c(C)c1 (stereo unspecified)
active: [3] 50.3 µM | [7] 6.73 µM | [8] 6.17 µM
inactive: [4] | [15] | [9] | [13] | [10]

Cc1ccn2nc(S(=O)(=O)Nc3c(F)cccc3F)nc2n1
inactive: [11] | [3] | [4] | [5] | [7] | [14] | [15] | [17] | [13] | [10]

CCC(CC)Nc1c([N+](=O)[O-])cc(C)c(C)c1[N+](=O)[O-]
inactive: [1] | [5] | [6] | [18] | [15] | [13] | [10]
active: [3] 24.2 µM | [7] 33.4 µM

CSC1=N[C@@](C)(c2ccccc2)C(=O)N1Nc1ccccc1
active: [3] 3.03 µM | [7] 3.97 µM
not listed: [1] | [2] | [9] | [11] | [12] | [18] | [19]
inactive: all other assays above

CCOP(=S)(OCC)Oc1ccc([N+](=O)[O-])cc1
active: [3] 6.3 µM | [4] 2.2 µM | [7] 4.89 µM
inactive: [6] | [13] | [10]

CCc1cccc(CC)c1N(COC)C(=O)CCl
active: [3] 35.4 µM | [4] 1.93 µM | [8] 2.69 µM
inactive: [1] | [5] | [7] | [14] | [15] | [9] | [13] | [10]

N#CSCSC#N
active: [3] 5.18 µM
inactive: [1] | [5] | [6] | [14] | [9] | [13] | [16]

COP(=O)(OC)SCn1c(=O)oc2cc(Cl)cnc21
inactive: [1] | [7] | [14] | [13] | [16] | [10]
active: [3] 51.1 µM

COP(=O)(NC(C)=O)SC (stereo unspecified)
inactive: [2] | [3] | [4] | [5] | [7] | [9] | [10]

C#CC(C)(C)NC(=O)c1cc(Cl)cc(Cl)c1
inactive: [19] | [3] | [7] | [14] | [15] | [17] | [13]
active: [10] 1.69 µM

CCCCN(CC)c1c([N+](=O)[O-])cc(C(F)(F)F)cc1[N+](=O)[O-]
active: [3] 5.08 µM | [7] 7.29 µM | [8] 7.3 µM | [10] 9.11 µM
inactive: [4] | [5] | [12] | [15] | [13]

CCC(=NOC/C=C/Cl)C1=C(O)CC(C2CCOCC2)CC1=O (stereo unspecified)
inactive: [19] | [2] | [3] | [5] | [6] | [7] | [12] | [15] | [9] | [10]

Cc1cc(C2CC2)nc(Nc2ccccc2)n1
inactive: [4] | [10]
active: [3] 15.3 µM | [7] 4.15 µM | [8] 3.97 µM

CNC(=O)Oc1cccc2c1OC(C)(C)O2
inactive: [4] | [6] | [15] | [10]
active: [3] 50.1 µM | [7] 20 µM | [8] 20 µM

CCOP(=S)(Oc1cnc(C(C)(C)C)nc1)OC(C)C (stereo unspecified)
active: [1] 27.4 µM | [3] 16.8 µM | [4] 1.89 µM | [7] 6.43 µM | [10] 3.14 µM
inactive: [5] | [14] | [15] | [13]

FC(F)C(F)(F)OCC(Cn1cncn1)c1ccc(Cl)cc1Cl (stereo unspecified)
inactive: [14] | [13] | [10]
active: [3] 57.8 µM | [7] 1.46 µM | [8] 0.275 µM
